TTR transcr act: increases transthyretin transcription; hit rate 1.3% among 92,000; SH-SY5Y TTR promoter Gaussia luciferase, luminescence; 100% = recombinant luciferase protein wells; AID 1117267; activation, % at 16.7 µM;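 active = activation above the mean of all tested compounds plus 3 SD, cut at about 9.5% in these data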;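 note: cells exposed to compounds for one day before reading; 0% = median of all test compound wells on the plate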
HuH7 TTR inh: decreases TTR transcription in HuH7 cells in activator counter-screen; shares compounds with TTR transcr act; HuH7 TTR promoter-Gaussia luciferase reporter, luminescence; inhibition, % at 16.7 µM; hit rate 4% among 1,100; AID 1117279;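 active = average inhibition above the solvent-only control wells' mean plus 3 SD, cut at about 15% in these data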;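 note: 0% = cells with DMSO only and 100% = cells with inhibitor control FD; inhibitors lower well luminescence so higher value means more inhibition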
TTR up confirm: confirmation of human transthyretin transcription activators | shares compounds with TTR transcr act | SHSY5Y TTR promoter Gaussia luciferase, luminescence; 100% = purified Lucia enzyme wells, no cells | activation, % at 16.7 µM | 1,100 tested, under 10 active;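 active = mean activation above a set limit taken from the earlier primary screen, cut at about 11% in these data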;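 note: 0% = DMSO-treated cells and 100% = recombinant Lucia luciferase without cells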
The depositor's hits bear a star. This is one part of a sample in which hits are shown more often than they occur.

SMILES	TTR transcr act	others
Cn1cc(P(=S)(c2ccccc2)c2ccccc2)c2ccccc21	7
Cn1c(O)c(/C=C2\N=c3ccccc3=C2CCNC(=S)NC2CC2)c(=O)n(C)c1=O	13*	HuH7 TTR inh=17*;TTR up confirm=0
CCOC(=O)c1cc2c(cn1)[C@H](CCO)NC2	1
CC[C@]12CCN(CC3(O)CC3)[C@H](Cc3ccc(O)cc31)C2(C)C	2
CC(C)NC1(c2ccccc2)CCCCC1	-1
O=C(O)c1cc2ccccc2n1C1CCN(Cc2ccccc2)CC1	6
CN(C)CC1CSCCC1(O)c1ccccc1Cl (stereo unspecified)	2
CN1C(=O)[C@@]23C[C@]4(c5c[nH]c6ccccc56)c5ccccc5N(S(=O)(=O)c5ccccc5)[C@@H]4N2C(=O)[C@@H]1SS3	-3
O=P(Oc1ccccc1)(N1CCOCC1)N1CCOCC1	-1
COc1cc(O)c2c(c1)/C=C/C[C@H](O)[C@H](O)[C@@H](O)/C=C/C[C@H](C)OC2=O	1
CN1CC[C@]23c4c5ccc(O)c4OC2C(O)C=CC3[C@H]1C5 (stereo partly specified)	2
CO[C@H]([C@H](C)/C=C/N(C)C=O)[C@@H](C)C(=O)CC[C@H](C)[C@H](O)[C@H](C)[C@H]1OC(=O)/C=C/C(C)=C/[C@H](O)[C@H](OC)C[C@@H]2C=CC[C@@H](C[C@H](OC)[C@@H](CO)[C@@H](OC)C[C@@H](OC)[C@@H]1C)O2	7
CC(C)(C)n1nnnc1C(c1cccc2ccccc12)N1CCC2(CC1)C(=O)NCN2c1ccccc1 (stereo unspecified)	0
CC(C)C(NC(=O)OCc1ccccc1)P(=O)(Oc1ccccc1)Oc1ccccc1 (stereo unspecified)	0
CCn1c(O)c(/C=N/N2CCOCC2)c(=O)n(CC)c1=S	1
CC[C@H](C)[C@@H]1OC(=O)[C@H](C(C)C)N(C)C(=O)[C@H](C(C)C)NC(=O)[C@@H](C)[C@@H](CCCC#CBr)OC(=O)[C@H](C(C)C)N(C)C(=O)C2CCCN2C1=O (stereo partly specified)	-4
Brc1ccc2c(c1)CN(CC1CCCCC1)Cc1cnnn1-2	27*	HuH7 TTR inh=-8;TTR up confirm=0
CNC1(c2ccccc2Cl)CCCCC1=O (stereo unspecified)	16*	HuH7 TTR inh=-3;TTR up confirm=-1
COc1ccccc1-n1c(O)c(/C=N/NC(=S)Nc2ccccc2)c(=O)[nH]c1=S	14*	HuH7 TTR inh=-12;TTR up confirm=0
COc1ccc(Cn2c(O)c(/C=N/NC(=O)c3ccccc3)c(=O)[nH]c2=O)cc1	0
CCC(=NCCCn1ccnc1)c1c(O)n(-c2ccc(OC)cc2)c(=O)[nH]c1=O	17*	HuH7 TTR inh=-10;TTR up confirm=1
Cc1nn(C)c(C)c1P(=S)(c1c(C)nn(C)c1C)N(C)C	9.9*	HuH7 TTR inh=-4;TTR up confirm=-1
CCn1c(O)c(/C=N/NC(=O)c2ccccc2)c(=O)[nH]c1=S	8
C=CCN1C[C@H](C)N(C(c2ccc(C(=O)N(CC)CC)cc2)c2cccc(OC)c2)CC1C (stereo partly specified)	0
CC(=O)OC1C=CC2[C@H]3Cc4ccc(O)c5c4[C@@]2(CCN3C)C1O5 (stereo partly specified)	17*	HuH7 TTR inh=-9;TTR up confirm=0
SMILES	TTR transcr act	others
COC(=O)C1C(OC(=O)c2ccccc2)CC2CCC1[N+]2(C)C (stereo unspecified)	0
C[C@H]1CN([C@@H](C)CO)C(=O)CCCn2nncc2CO[C@H]1CN(C)C(=O)Oc1ccc2ccccc2c1	-1
CC(C)(C)OC(=O)NCCCCC(N)[P+](=O)O (stereo unspecified)	7
CN1CCN(c2nc([N+](=O)[O-])nn2C)CC1	1
CC(=O)C1CCC2C3CC(O)C4CC(O)CCC4(C)C3CCC12C (stereo unspecified)	-2
CC(=O)C1CCC2C3CCC4CC(O)CCC4(C)C3C(O)CC12C (stereo unspecified)	-1
COc1cccc(C(=O)C2CCCN(Cc3cccc(C)n3)C2)c1 (stereo unspecified)	3
CC1c2ccccc2-n2nncc2CN1CC1CCCCC1 (stereo unspecified)	1
COc1ccc2c3c([nH]c2c1)[C@H](C=C(C)C)N1C(=O)[C@@H]2CCCN2C(=O)[C@@H]1C3	0
COc1cccc(C(=O)C2CCCN(Cc3ccc(F)cc3)C2)c1 (stereo unspecified)	2
S=P(c1ccccc1)(c1ccccc1)c1cnc2ccccn12	0
O=C(Cc1ccc(Br)cc1)N1CCN(Cc2ccccc2)CC1	11*
O=P(/C(=N/O)N1CCOCC1)(N1CCOCC1)N1CCOCC1	12*	HuH7 TTR inh=-10;TTR up confirm=-1
Cc1ccc(CC(=O)N2CCN(Cc3ccccc3)CC2)cc1	-1
NC(Cc1ccccc1)[P+](=O)O (stereo unspecified)	6
O=C(NC(Cc1ccccc1)P(=O)(O)Oc1ccccc1)OCc1ccccc1 (stereo unspecified)	-1
O=C(Cc1ccccc1)N1CCN(CCCc2ccccc2)CC1	0
CCc1cc(OC)c(CCN)cc1OC	2
COc1cccc(C(=O)C2CCCN(Cc3cnn(C(C)C)c3)C2)c1 (stereo unspecified)	11*	HuH7 TTR inh=-16;TTR up confirm=2
Cc1ccc(-n2c(O)c(/C=N/N3CCOCC3)c(=O)[nH]c2=S)cc1	10*	HuH7 TTR inh=10;TTR up confirm=0
O=c1[nH]c2ccccc2n1C1CCN(C(CCc2ccccc2)c2nnnn2-c2ccc3c(c2)OCCO3)CC1 (stereo unspecified)	-5
COC(=O)C1C(c2ccccc2)CC2CCC1N2C (stereo unspecified)	0
Clc1ccc([C@H]2CC3CCC2N3)cn1 (stereo partly specified)	-2
O=CC(Cl)P(=O)(N1CCOCC1)N1CCOCC1 (stereo unspecified)	1
O=C(CNC(=O)OCc1ccccc1)NC(Cc1ccccc1)P(=O)(Oc1ccccc1)Oc1ccccc1 (stereo unspecified)	-2
Cn1c(O)c(/C=C2\C=Nc3ccccc32)c(=O)n(C)c1=O	0
CCC12CCN(CC3(O)CC3)C(Cc3ccc(O)cc31)C2(C)C (stereo unspecified)	4
COC(=O)C1=Nc2ccccc2/C1=C\c1c(O)n(C)c(=O)n(C)c1=O	0
O=C1CC[C@@]2(O)[C@H]3Cc4ccc(O)c5c4[C@@]2(CCN3CC2CC2)C1O5 (stereo partly specified)	-1
CN1CC[C@]23c4c5ccc(OC6OC(C(=O)O)[C@@H](O)C(O)[C@H]6O)c4OC2C(O)C=CC3[C@H]1C5 (stereo partly specified)	-1
